Drawing on PubChem BioAssay AID1839 (Johns Hopkins Ion Channel Center, 2009), this text covers signal change vs control minus 3*SD hit threshold (margin above threshold, higher = more increase) for 5 compounds.

Hit rate of the full screen: of about 2,400 compounds, about 220 (9.2%) were called active. This excerpt belongs to a sample that is enriched for actives. Unmarked numbers belong to inactive results.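 How the source made its calls: active means signal change above the mean of dofetilide-free buffer controls plus 3 SD, so a positive margin; inactive means the rest.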

The experiment in a line: nonspecific flux effects in parental CHO-K1, confirmation, counter-screen for hERG block protection project, cell-based, CHO-K1 parental line, FluxOR thallium flux (AID 1839).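 Further: compounds applied alone with no dofetilide to cells lacking hERG.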 The conditions noted are these: CHO-K1 parental cells, FluxOR thallium flux fluorescence; at 10 µM. On the technique in general: A counterscreen serves to expose hits that act by an unwanted route or on another target.
For `CC/C(=C\C=C\[C@@H]1C=C[C@@H]2CCC[C@H]2[C@@H]1C(=O)c1ccc[nH]1)[C@@H]1O[C@@H]([C@@H](C)C(=O)O)CC[C@@H]1C`, the signal change vs control minus 3*SD hit threshold (margin above threshold, higher = more increase) was 83% (active).

Regarding `O=c1c2cc(Br)ccc2[nH]c(=S)n1-c1ccccc1`, the signal change vs control minus 3*SD hit threshold (margin above threshold, higher = more increase) was -20.2%.

Take `CN1C(=O)/C(=C/c2ccc(Cl)s2)C(=O)NC1=S`: the signal change vs control minus 3*SD hit threshold (margin above threshold, higher = more increase) is -29.5%.

Consider `CCCCN1C(=O)/C(=C/c2ccc(N3CCCCCC3)cc2)C(=O)NC1=S`, for which the signal change vs control minus 3*SD hit threshold (margin above threshold, higher = more increase) was -36%.

For `Cc1ccc(/C=C2\C(=O)NC(=S)N(c3ccc(F)cc3)C2=O)s1`, the signal change vs control minus 3*SD hit threshold (margin above threshold, higher = more increase) is -30.1%.
